Test [1] is described as follows: ATG_XTT_Cytotoxicity: Cytotoxicity Assessment in the Attagene TRANS-FACTORIAL HepG2 Assay (AID 2283584; active means hit-call score of the fitted dose curve at least 0.9, where 1 is the maximum;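 on AC50: XTT signal for cell number as viability in transfected HepG2 cells; cells exposed to compound for 24 h before reading; active means loss of viability signal versus DMSO baseline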). In short, it runs like this: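 24 h chemical exposure of reporter-transfected HepG2; XTT signal loss vs DMSO indicates cytotoxicity.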
Read-out in test [2]: Protein phosphatase 2A (PPP2R4), PTPA (gene 5524)
The test is described as follows: LTEA_HepaRG_PPP2R4: Life Technologies and Expression Analysis (LTEA) Assay for Protein phosphatase 2A (PPP2R4) using HepaRG (AID 2283522). The note with it: mRNA level, 48 h; actives raise or lower the signal. The method in brief: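 Differentiated HepaRG cells in serum-free induction medium were exposed in duplicate for 48 h to eight concentrations, top 100 uM with half-log dilutions, in 0.5% DMSO. PPP2R4 mRNA was quantified by TaqMan qRT-PCR, normalized to ACTB, GAPDH and POLR2A.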

Read-out in test [3]: Phosphatase and tensin (PTEN), PTEN (gene 5728)
The test is described as follows: LTEA_HepaRG_PTEN: Life Technologies and Expression Analysis (LTEA) Assay for Phosphatase and tensin (PTEN) using HepaRG (AID 2283523). The note with it: mRNA level, 48 h; actives raise or lower the signal. In short, it runs like this: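 Read-out is PTEN transcript level by multiplexed TaqMan qRT-PCR after 48 h chemical treatment of human HepaRG cultures in serum-free induction medium. Concentrations spanned 100 uM downward in half-log steps, 0.5% DMSO throughout; activity fitted in both directions against vehicle.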

Read-out in test [4]: solute carrier (SLC22A1), SLC22A1 (gene 6580)
In words: LTEA_HepaRG_SLC22A1: Life Technologies and Expression Analysis (LTEA) Assay for solute carrier (SLC22A1) using HepaRG (AID 2283524). The settings on record: mRNA level, 48 h; actives raise or lower the signal. In short, it runs like this: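 HepaRG (human liver line), 48 h dosing in serum-free induction medium; 8 conc., half-log down from 100 uM, 0.5% DMSO vehicle, duplicates. Endpoint: SLC22A1 mRNA, qRT-PCR, housekeeping-normalized; gain/loss fit vs DMSO.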

Read-out in test [5]: Pyruvate Dehydrogenase Kinase 4 (PDK4), PDK4 (gene 5166)
In words: LTEA_HepaRG_PDK4: Life Technologies and Expression Analysis (LTEA) Assay for Pyruvate Dehydrogenase Kinase 4 (PDK4) using HepaRG (AID 2283525). The settings on record: mRNA level, 48 h; actives raise or lower the signal. In short, it runs like this: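 In this multiplexed human HepaRG expression assay, cells are treated 48 h with test chemicals across an eight-point range starting at 100 uM. PDK4 mRNA changes, normalized to ACTB/GAPDH/POLR2A, are fitted in both directions relative to vehicle.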

Read-out in test [6]: NAD(P)H dehydrogenase [quinone] 1 (NQO1), NQO1 (gene 1728)
The test is described as follows: LTEA_HepaRG_NQO1: Life Technologies and Expression Analysis (LTEA) Assay for NAD(P)H dehydrogenase [quinone] 1 (NQO1) using HepaRG (AID 2283526). The settings on record: mRNA level, 48 h; actives raise or lower the signal. The method in brief:
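Differentiated HepaRG cells, plated 48 h and then switched to serum-free induction medium, were exposed in duplicate for 48 h to 8-point half-log concentrations up to 100 uM in 0.5% DMSO. mRNA measured by qRT-PCR, normalized to ACTB, GAPDH, POLR2A; bidirectional fit versus DMSO.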

Read-out in test [7]: Nuclear factor erythroid 2-related factor 2 (Homo sapiens) (UniProt Q16236)
The test is described as follows: LTEA_HepaRG_NFE2L2: Life Technologies and Expression Analysis (LTEA) Assay for Nuclear factor erythroid 2-related factor 2 (NFE2L2) Transcription Factor using HepaRG (AID 2283527). The settings on record: mRNA level, 48 h; actives raise or lower the signal. In short, it runs like this:
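Transcript level of NFE2L2 is the read-out, measured by microfluidic TaqMan qRT-PCR and normalized to three housekeeping genes. Human HepaRG cultures received test chemical for 48 h at up to 100 uM in half-log steps. Gain or loss of signal is fitted relative to 0.5% DMSO.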

Read-out in test [8]: succinate dehydrogenase complex iron sulfur subunit B (SDHB), SDHB (gene 6390)
In words: LTEA_HepaRG_SDHB: Life Technologies and Expression Analysis (LTEA) Assay for succinate dehydrogenase complex iron sulfur subunit B (SDHB) using HepaRG (AID 2283528). The note with it: mRNA level, 48 h; actives raise or lower the signal. In short, it runs like this:
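SDHB transcript level read by TaqMan qRT-PCR, housekeeping-normalised (ACTB, GAPDH, POLR2A), after 48 h chemical treatment of plated HepaRG cells; eight concentrations top 100 uM, half-log steps, 0.5% DMSO, duplicates; fitted both directions against DMSO.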

Read-out in test [9]: Signal transducer and activator of transcription 3 (Homo sapiens) (UniProt P40763)
The test is described as follows: LTEA_HepaRG_STAT3: Life Technologies and Expression Analysis (LTEA) Assay for Signal transducer and activator of transcription (STAT3) using HepaRG (AID 2283529). The settings on record: mRNA level, 48 h; actives raise or lower the signal. In short, it runs like this:
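Read-out is STAT3 mRNA level by qRT-PCR, normalized to three housekeeping genes, in human HepaRG liver cells treated for 48 h. Concentrations ran from 100 uM downward in half-log steps; curves were fitted for gain or loss relative to 0.5% DMSO.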

Read-out in test [10]: solute carrier (SLCO1B1), SLCO1B1 (gene 10599)
In words: LTEA_HepaRG_SLCO1B1: Life Technologies and Expression Analysis (LTEA) Assay for solute carrier (SLCO1B1) using HepaRG (AID 2283530). The note with it: mRNA level, 48 h; actives raise or lower the signal. The method in brief: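 Human HepaRG cultures treated for 48 h with an eight-concentration half-log series topping at 100 uM; SLCO1B1 measured by qRT-PCR and fitted bidirectionally relative to DMSO.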

Read-out in test [11]: Transforming Growth Factor (TGFA), TGFA (gene 7039)
The test is described as follows: LTEA_HepaRG_TGFA: Life Technologies and Expression Analysis (LTEA) Assay for Transforming Growth Factor (TGFA) using HepaRG (AID 2283532). The settings on record: mRNA level, 48 h; actives raise or lower the signal. The method in brief: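 HepaRG (human liver line), 48 h exposure, 8 conc. half-log down from 100 uM, 0.5% DMSO vehicle, duplicates; serum-free induction medium. TGFA mRNA by TaqMan qRT-PCR, ACTB/GAPDH/POLR2A normalization; gain/loss fit vs DMSO.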

Read-out in test [12]: Transforming Growth Factor (TGFB1), TGFB1 (gene 7040)
The test is described as follows: LTEA_HepaRG_TGFB1: Life Technologies and Expression Analysis (LTEA) Assay for Transforming Growth Factor (TGFB1) Transporter using HepaRG (AID 2283533). The settings on record: mRNA level, 48 h; actives raise or lower the signal. The method in brief:
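Eight-point concentration-response (max 100 uM, half-log) in HepaRG under serum-free induction conditions, 48 h. TGFB1 mRNA by qRT-PCR, housekeeping-normalized.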

Read-out in test [13]: TIMP1, TIMP1 (gene 7076)
The test is described as follows: LTEA_HepaRG_TIMP1: Life Technologies and Expression Analysis (LTEA) Assay for TIMP1 using HepaRG (AID 2283534). The note with it: mRNA level, 48 h; actives raise or lower the signal. In short, it runs like this:
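TIMP1 induction or repression in HepaRG cells after 48 h chemical exposure (eight concentrations, highest 100 uM), assessed by normalized qRT-PCR with bidirectional fitting to DMSO controls.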

Read-out in test [14]: Tumor necrosis factor receptor 1 (TNFRSF1A), TNFRSF1A (gene 7132)
The test is described as follows: LTEA_HepaRG_TNFRSF1A: Life Technologies and Expression Analysis (LTEA) Assay for Tumor necrosis factor receptor 1 (TNFRSF1A) using HepaRG (AID 2283535). The settings on record: mRNA level, 48 h; actives raise or lower the signal. In short, it runs like this:
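Assay uses 48 h chemical treatment of differentiated HepaRG monolayers, tested in duplicate at eight concentrations from 100 uM downward in 0.5% DMSO. mRNA is normalized to ACTB, GAPDH and POLR2A, with induction or suppression fitted relative to vehicle.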

Read-out in test [15]: Thyroid Hormone Responsive (THRSP), THRSP (gene 7069)
The test is described as follows: LTEA_HepaRG_THRSP: Life Technologies and Expression Analysis (LTEA) Assay for Thyroid Hormone Responsive (THRSP) using HepaRG (AID 2283536). The note with it: mRNA level, 48 h; actives raise or lower the signal. The method in brief:
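mRNA induction or loss relative to 0.5% DMSO vehicle was fitted bidirectionally across an eight-point curve whose highest exposure was 100 uM. Human HepaRG liver cells received chemicals in duplicate over 48 h before RNA extraction.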

Read-out in test [16]: UDP glucuronosyltransferase (UGT1A1), UGT1A1 (gene 54658)
In words: LTEA_HepaRG_UGT1A1: Life Technologies and Expression Analysis (LTEA) Assay for UDP glucuronosyltransferase (UGT1A1) using HepaRG (AID 2283538). The note with it: mRNA level, 48 h; actives raise or lower the signal. In short, it runs like this: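 Differentiated human HepaRG cells in serum-free induction medium were exposed in duplicate for 48 h to eight half-log concentrations up to 100 uM in 0.5% DMSO. UGT1A1 mRNA was quantified by TaqMan qRT-PCR, normalized to ACTB, GAPDH and POLR2A, and fitted bidirectionally against DMSO.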

Read-out in test [17]: X-box binding protein 1 (XBP1), XBP1 (gene 7494)
The test is described as follows: LTEA_HepaRG_XBP1: Life Technologies and Expression Analysis (LTEA) Assay for X-box binding protein 1 (XBP1) using HepaRG (AID 2283540). The settings on record: mRNA level, 48 h; actives raise or lower the signal. In short, it runs like this: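 Eight concentrations (half-log, highest 100 uM, 0.5% DMSO) tested in duplicate on HepaRG cells over 48 h in serum-free induction medium; qRT-PCR of XBP1 normalised to ACTB, GAPDH, POLR2A.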

The nature of test [18]: LTEA_HepaRG_LDH_cytotoxicity: Cytotoxicity Assessment in the Life Technologies and Expression Analysis (LTEA) Assay (AID 2283563; active means hit-call score of the fitted dose curve at least 0.9, where 1 is the maximum). In short, it runs like this: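 Spent-medium LDH after 48 h chemical exposure of HepaRG cells in serum-free induction medium; eight concentrations, half-log dilutions from 100 uM, duplicate wells, fitted upward relative to 0.5% DMSO.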

Inconclusive results are not listed. The source made the active and inactive calls. How the source made its calls, unless noted: active means hit-call score of the fitted dose curve at least 0.9, where 1 is the maximum; inactive means score below 0.9.

Chain of Signal transducer and activator of transcription 3 (Homo sapiens) (P40763 whole entry, looked up): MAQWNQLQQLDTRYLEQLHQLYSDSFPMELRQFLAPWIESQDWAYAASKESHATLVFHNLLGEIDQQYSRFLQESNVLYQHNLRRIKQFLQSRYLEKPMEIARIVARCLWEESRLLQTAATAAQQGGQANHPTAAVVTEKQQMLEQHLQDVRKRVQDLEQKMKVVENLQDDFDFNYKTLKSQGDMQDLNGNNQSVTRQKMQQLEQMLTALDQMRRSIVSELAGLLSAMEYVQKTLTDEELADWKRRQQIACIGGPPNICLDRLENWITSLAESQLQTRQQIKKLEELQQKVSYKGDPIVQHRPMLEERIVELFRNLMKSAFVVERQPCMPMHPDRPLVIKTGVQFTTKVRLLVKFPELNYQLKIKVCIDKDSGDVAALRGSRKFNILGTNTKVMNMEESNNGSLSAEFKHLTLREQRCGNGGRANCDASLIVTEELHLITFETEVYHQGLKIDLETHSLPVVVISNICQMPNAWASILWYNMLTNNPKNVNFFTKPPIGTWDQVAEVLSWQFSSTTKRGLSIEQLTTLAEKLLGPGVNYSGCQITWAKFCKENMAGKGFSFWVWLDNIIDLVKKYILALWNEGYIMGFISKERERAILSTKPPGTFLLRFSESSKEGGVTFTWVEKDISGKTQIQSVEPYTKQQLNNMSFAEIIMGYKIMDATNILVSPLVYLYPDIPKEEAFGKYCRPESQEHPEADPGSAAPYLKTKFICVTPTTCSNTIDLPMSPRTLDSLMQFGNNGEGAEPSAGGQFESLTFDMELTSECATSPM
Chain of Nuclear factor erythroid 2-related factor 2 (Homo sapiens) (Q16236 whole entry, looked up): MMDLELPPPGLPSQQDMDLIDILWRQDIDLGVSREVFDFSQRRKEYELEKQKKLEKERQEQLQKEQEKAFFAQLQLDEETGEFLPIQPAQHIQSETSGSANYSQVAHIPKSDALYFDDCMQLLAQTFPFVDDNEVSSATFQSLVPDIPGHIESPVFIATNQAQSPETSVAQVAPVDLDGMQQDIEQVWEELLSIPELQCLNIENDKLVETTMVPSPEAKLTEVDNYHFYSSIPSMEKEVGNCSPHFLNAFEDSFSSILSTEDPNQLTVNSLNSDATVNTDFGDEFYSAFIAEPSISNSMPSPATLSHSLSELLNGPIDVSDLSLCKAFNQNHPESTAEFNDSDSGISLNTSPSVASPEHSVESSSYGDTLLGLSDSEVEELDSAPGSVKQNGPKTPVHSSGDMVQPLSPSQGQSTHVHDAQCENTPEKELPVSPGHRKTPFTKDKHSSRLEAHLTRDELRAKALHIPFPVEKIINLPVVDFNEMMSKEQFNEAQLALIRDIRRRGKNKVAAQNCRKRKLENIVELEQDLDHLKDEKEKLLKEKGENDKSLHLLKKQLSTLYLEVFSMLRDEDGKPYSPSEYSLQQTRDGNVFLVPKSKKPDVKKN

Turning to `Nc1ccc([N+](=O)[O-])cc1Cl`, in test [1], the call was inactive.

On to `CC1=C(C(=O)Nc2ccccc2)S(=O)(=O)CCO1`, for which the outcome in [1] was inactive.

Take `CCCCc1ccc(O)cc1`: in test [1], the result was inactive.

Take `N#C/C=C/c1ccccc1`: the compound was called inactive in test [1].

As to `ClC1=C(Cl)C2(Cl)C3C(Cl)C(Cl)CC3C1(Cl)C2(Cl)Cl` (configuration not stated), the compound was classed as inactive in [2], in test [3], in test [4], in [5], in test [6] and in test [7]. Moreover, the compound was classed as inactive in test [8], in test [9], in [10], in [11], in test [13] and in [14]. The outcome in test [15], in [17] and in [18] was inactive. The AC50 is 77 µM (active) in test [12], 2.81 µM (active) in [16] and 157 µM (active) in [1].

With `C=CC(=O)OCC(CC)(COC(=O)C=C)COC(=O)C=C`, in [1], the call was inactive.

On to `CC(C)(C)c1ccc(O)cc1`, for which the call in [2], in [3], in [4], in [5], in test [6] and in test [8] was inactive. The outcome in test [9], in test [10], in [11], in test [12], in test [13] and in [14] was inactive. The compound was classed as inactive in test [15], in test [16] and in [17].

Turning to `CC(C)Nc1ccc(Nc2ccccc2)cc1`, the call in test [1] was inactive.

With `ClC(Cl)(Cl)c1ccccc1`, the result in test [2], in test [3], in test [4], in test [5], in test [6] and in [8] was inactive. Also, the outcome in test [9], in test [10], in [11], in test [12], in test [13] and in test [14] was inactive. Further, the result in [15], in test [16], in test [17] and in test [18] was inactive.

`O=S1(=O)OCC2C(CO1)C1(Cl)C(Cl)=C(Cl)C2(Cl)C1(Cl)Cl` (configuration not stated): the result in test [1] was inactive.

For `CCCCOCCOP(=O)(OCCOCCCC)OCCOCCCC`, in [1], the result was inactive.

These data come from PubChem BioAssay (EPA / NIEHS).
